# In the supplement of paper PMC7156485:
# Values without a mark were called inactive.
# Tested on: TDF
# Assay: H1.0 immunofluorescence intensity relative to DMSO (% of DMSO); higher = stronger H1.0 induction, active = 120 or more
# Conditions: concentration: 10 µM; 24 h
# How it was run: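 HCC1569 and TDF cells were seeded at 800 per well in 384-well plates in RPMI with 10% FBS and treated with compounds at 10 µM for 24 h at 37 °C, in triplicate. After fixation in 3.7% formaldehyde, cells were stained with a rabbit anti-H1.0 antibody, an AlexaFluor 647 secondary and DAPI, and six fields per well were imaged at ×10. H1.0 nuclear intensity or cell number is given as percent of the plate control, using the median of replicates, with HCC1569 values smoothed for positional effects.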
# 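Also: TDF is a line of transformed human dermal fibroblasts of mesenchymal origin.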
row,SMILES,H1.0 immunofluorescence intensity
1,CCCCCC=CCC=CC=CC=CCC(=O)CCCC(=O)O [5-Ketoeicosatetraenoic acid],98.1
2,O=C1CN(N=Cc2ccc(-c3ccc([N+](=O)[O-])cc3)o2)C(=O)[N-]1.[Na+] [Dantrolene sodium],100
3,Cc1ccc(S(=O)(=O)N2c3ccccc3Oc3ccccc32)cc1 [10-[(4-methylphenyl)sulfonyl]-10H-phenoxazine],161 (active)
4,CC(N)=NCCCC[C@H](N)C(=O)O.Cl [L-N6-(1-Iminoethyl)lysine hydrochloride],84.8
5,COc1cc(C2CC(=O)c3c(O)cc(O)cc3O2)ccc1O (configuration not stated) [Homoeriodictyol],99
6,"CCN(CC)CCOC(=O)c1cc(Cl)c(N)cc1OC.Cl [SDZ-205,557 hydrochloride]",85.4
7,"CCCCCC=CCC=CCC=CCCCCCCC(=O)O [8(Z), 11(Z), 14(Z)-Eicosatrienoic Acid]",97.9
8,CN1C(C(=O)Nc2ccccn2)=C(O)c2ccccc2S1(=O)=O [Piroxicam],96.9
9,NC(=O)c1noc([C@H](CCCC2CCCCC2)CC(=O)NO)n1,99.6
10,CCCCCC(O)C=CC=CCC=CCCCCC(=O)O (configuration not stated),97.2
11,CC(N)=NCc1cccc(CN)c1.Cl.Cl [1400W dihydrochloride],90.6
12,CC1=NN(c2ccc(C(=O)O)cc2)C(=O)/C1=C\c1ccc(-c2cc(C)c(C)cc2[N+](=O)[O-])o1,84.9
